Cycloheximide cs = affects cycloheximide protein synthesis inhibition readout, counter-screen | cell reporter, cycloheximide protein synthesis inhibition counterscreen | max response, % | actives 12% (n = 300,000); in the data active means max response mostly above about 13%, no sharp cut-off; inactive means mostly below about 14%; further: read at 38.3 µM for the half of the compounds with a filed dose
Tb PYK inh = blocks Trypanosoma brucei pyruvate kinase | TbPYK enzyme, Kinase-Glo Plus ATP luminescence, 45 min | Potency, µM (highest dose often 76.8 µM), hits mostly inhibitors | actives 0.12% (n = 410,000) | AID 624173; further: nearly all actives have a fitted effect of over 50% in size
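Luminescence from Kinase-Glo Plus, added after a 45-minute room-temperature reaction, served as the end-point read-out. The enzyme and substrate were preincubated with compound before ADP (130 uM final) initiated turnover. Concentration-effect curves came from normalized qHTS data.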
Giardia FBPA inh = inhibitors of Giardia lamblia fructose-1,6-bisphosphate aldolase | purified Giardia FBPA | Potency, µM (highest dose often 59.6 µM), hits mostly inhibitors | actives 0.71% (n = 290,000); further: nearly all actives have a fitted effect of over 55% in size
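40 nM FBPA preincubated 10 min at RT with compound (up to 57.5 uM final), then substrate plus GAPDH/TPI/NAD/arsenate coupling and diaphorase/resazurin added. Fluorescence read after 20 min at RT, 525/598 nm.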
Sm TGR block = S. mansoni TGR enzyme inhibition; purified TGR, DTNB reduction, TNB absorbance 405 nm; Potency, µM (doses to about 114 µM), hits mostly inhibitors; actives 3% (n = 360,000); further: nearly all actives have a fitted effect of over 60% in size
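TGR 20 nM + NADPH 100 uM (dispensed conc.), cpd preinc 15 min RT; start with NADPH (500 uM addition) then DTNB (15 mM addition). Kinetic TNB absorbance, 405 nm filter. Four-parameter Hill fit across titration.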
Shiga inhibitor = blocks Shiga toxin action in Vero cells; actives 9.2% (n = 290,000); inhibition, % at 38.7 µM; Vero cells, Shiga toxin protein synthesis inhibition reporter; AID 2315; in the data active means inhibition mostly above about 28%, no sharp cut-off; inactive means mostly below about 43%
LmPK inh = LmPK (Leishmania mexicana) enzyme inhibition; Potency, µM (titrated, usually from 57.5 µM), actives largely listed as inhibitors; AID 1721; purified LmPK, Kinase-Glo ATP luminescence, 1 h; Q27686; actives 0.37% (n = 290,000)
Target sequence (Q27686 whole entry, looked up): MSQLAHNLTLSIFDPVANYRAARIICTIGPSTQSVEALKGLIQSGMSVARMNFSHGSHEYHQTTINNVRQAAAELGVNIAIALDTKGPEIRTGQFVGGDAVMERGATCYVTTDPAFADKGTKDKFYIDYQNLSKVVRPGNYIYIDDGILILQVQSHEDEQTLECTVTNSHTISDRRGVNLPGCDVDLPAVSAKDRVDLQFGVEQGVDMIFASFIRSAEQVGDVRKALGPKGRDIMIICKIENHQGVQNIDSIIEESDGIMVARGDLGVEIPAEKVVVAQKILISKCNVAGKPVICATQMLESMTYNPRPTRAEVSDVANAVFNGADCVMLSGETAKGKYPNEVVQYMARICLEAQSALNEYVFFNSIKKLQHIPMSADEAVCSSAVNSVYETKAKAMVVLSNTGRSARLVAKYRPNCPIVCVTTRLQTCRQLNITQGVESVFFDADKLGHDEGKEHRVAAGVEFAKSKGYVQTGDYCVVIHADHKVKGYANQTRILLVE
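Pyruvate kinase activity monitored as ATP production (luciferase luminescence). Conditions: 0.1 nM enzyme, 0.5 mM PEP, 0.1 mM ADP, 1 h, RT; normalized against uninhibited and no-enzyme wells.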
Each line names hits and unclear results; the compound was inactive in the other large screens. Shown is part of a subset that was picked to be rich in hits. Unless noted, the call rests on the fitted dose curve; in most records, active means well fitted curve in the direction sought with a large enough effect; inconclusive means small, poorly fitted or top-dose-only effect, or another doubt; inactive means no such curve, though single readings can be large; an effect the other way counts as inactive or inconclusive.

Cc1ccc(N2C(=O)CC(Sc3ccccc3C(=O)O)C2=O)c([N+](=O)[O-])c1 (configuration not stated)	none (no result: Sm TGR block)
Oc1cccc2ccc(/C=C/c3c(F)cccc3Cl)nc12	Cycloheximide cs 53, Shiga inhibitor 158, LmPK inh inconclusive
Cc1nc(NC(=O)c2ccc([N+](=O)[O-])cc2Cl)sc1C(=O)N(C)C	Tb PYK inh inconclusive
Cc1cc(C)cc(OCC(=O)N(C)CC(=O)Nc2ccc(N3CCOCC3)cc2)c1	none (no result: Cycloheximide cs, Giardia FBPA inh, Shiga inhibitor, LmPK inh)
O=C(Cc1ccccc1)Nc1c(C(=O)N2CCN(c3ccc(F)cc3)CC2)oc2ccccc12	none (no result: Cycloheximide cs, Giardia FBPA inh, Shiga inhibitor, LmPK inh)
CCCNc1oc(-c2cccc3ccccc23)nc1C#N	Cycloheximide cs 22, Shiga inhibitor 69
O=[N+]([O-])c1cc(C=Nc2ccc3ccccc3c2)ccc1Br	Sm TGR block 44.7µM
CCc1cc2c(cc1-c1csc(C/C(N)=N/O)n1)C(C)(C)CCC2(C)C	none (no result: Cycloheximide cs, Giardia FBPA inh, Sm TGR block, Shiga inhibitor, LmPK inh)
CC(C)n1c(=O)c2ccccc2n1C(=O)c1ccccc1	none (no result: Cycloheximide cs, Giardia FBPA inh, Sm TGR block, Shiga inhibitor, LmPK inh)
Cc1ccc(-c2nnc(Nc3cccc(Cl)c3)c3ccccc23)cc1S(=O)(=O)N1CCCCC1	none (no result: Cycloheximide cs, Giardia FBPA inh, Shiga inhibitor, LmPK inh)
N#Cc1cc2c(nc1SCC(=O)Nc1nccs1)CCCCC2	Cycloheximide cs 49.2, Shiga inhibitor 94.1
COc1cccc2cc(C(=O)Nc3ccc(C)cc3)c(=O)oc12	none (no result: Cycloheximide cs, Giardia FBPA inh, Shiga inhibitor, LmPK inh)
CC(=O)Nc1cccc(NC(=O)c2ccc(Br)cc2)c1	Cycloheximide cs 27
Cc1ccc(NC(=O)C2CCCN(c3ncccn3)C2)cc1C (configuration not stated)	Cycloheximide cs 29, Shiga inhibitor 99
Cc1cc(C(=O)CN2CCCC2)c(C)n1-c1ccc(F)cc1	Sm TGR block 45µM
CC(CNC(=O)CCCn1c(=O)c2cccn2c2cccnc21)c1ccccc1 (configuration not stated)	none (no result: Cycloheximide cs, Giardia FBPA inh, Shiga inhibitor, LmPK inh)
COc1ccc(C2=NN(C(C#N)c3ccc(OC)c(OC)c3)C(c3ccccc3)C2)cc1 (configuration not stated)	Cycloheximide cs 43, Shiga inhibitor 113
Cc1ccc2c(c1)C(=O)C1(O)CCN(c3ccccc3)C1=N2 (configuration not stated)	Cycloheximide cs 36 (no result: Tb PYK inh, Sm TGR block, LmPK inh)
Cc1ccc(C)c(N2CCN(C(=O)c3ccc4nc(-c5ccco5)c(-c5ccco5)nc4c3)CC2)c1	Sm TGR block 6.3µM (no result: Giardia FBPA inh)
CC(C)C[C@H]1CNC(=S)N1C[C@H]1CCCN1C[C@H](CC(C)C)N1C[C@H](Cc2ccc(O)cc2)N(CC2CCCCCC2)C1=S	none (no result: Cycloheximide cs, Giardia FBPA inh, Sm TGR block, Shiga inhibitor, LmPK inh)
O=C(Nc1n[nH]c(=S)s1)c1ccc2ccccc2c1	Cycloheximide cs 34, Tb PYK inh inconclusive, Shiga inhibitor 69 (no result: Giardia FBPA inh)
O=C(COC(=O)CCN=C1NS(=O)(=O)c2ccccc21)NNC(=O)c1ccc(Cl)cc1	none (no result: Cycloheximide cs, Giardia FBPA inh, Shiga inhibitor, LmPK inh)
COc1ccc(N2CC(NC(=O)/C=C\c3ccccc3)CC2=O)cc1OC (configuration not stated)	none (no result: Cycloheximide cs, Giardia FBPA inh, Shiga inhibitor, LmPK inh)
COc1ccc(C(=O)Oc2ccc(C(C)=O)cc2)c(OC)c1	Cycloheximide cs 29.8
O=C(COc1ccccc1)Nc1ccc(S(=O)(=O)NCc2ccco2)cc1	Sm TGR block inconclusive
S=C(c1ccc(-c2ccccc2Cl)o1)N1CCCCC1	Cycloheximide cs 47.7, Shiga inhibitor 61.7
COC(=O)c1ccccc1NC(=O)c1ccc2nccnc2c1	none
Cc1c(NS(=O)(=O)c2ccccc2)cc(C(C)C)c(O)c1S(=O)(=O)c1ccc(Cl)cc1	none (no result: Cycloheximide cs, Giardia FBPA inh, Shiga inhibitor, LmPK inh)
COc1ccc(NC(=S)NCc2ccco2)cc1	none
Cc1cc(C)cc(OCC(=O)O/N=C(\N)c2ccccc2Cl)c1	none
CCOc1ccc(NC(=O)CN2CCN(CC(=O)c3ccc(OC)c(OC)c3)CC2)cc1	Sm TGR block 32µM
O=S(=O)(CCc1ccccc1)CS(=O)(=O)CCc1ccccc1	none (no result: Cycloheximide cs, Giardia FBPA inh, Sm TGR block, Shiga inhibitor, LmPK inh)
CN(Cc1ccccc1)C1CC(=O)N(c2ccc(C(=O)O)cc2)C1=O (configuration not stated)	Sm TGR block 20µM
Cc1cccc(/C=N\NC(=O)c2csnn2)c1	Cycloheximide cs 74, Shiga inhibitor 88
CN1CCN(c2ccc(C(F)(F)F)cc2NC(=O)c2ccco2)CC1	none
COC(=O)c1ccc(OCC(O)CN2CCN(C(=O)c3ccco3)CC2)cc1 (configuration not stated)	Giardia FBPA inh inconclusive
Cc1cc(NC(C)c2ccccc2)n2ncc(-c3ccccc3)c2n1 (configuration not stated)	Cycloheximide cs 44, Shiga inhibitor 69
O=C(CNS(=O)(=O)c1cccc(Cl)c1)Nc1ccc(-c2nc3ccccc3s2)cc1	Cycloheximide cs 33.5, Shiga inhibitor 42.9
CCCCC/C=C\C/C=C\C/C=C\C/C=C\CCCCCC(=O)NC(C)C(=O)O (configuration not stated)	none (no result: Cycloheximide cs, Tb PYK inh, Sm TGR block, Shiga inhibitor, LmPK inh)
COc1cc(CN(C(=O)c2ccccc2[N+](=O)[O-])c2ccccn2)cc(OC)c1OC	none (no result: Cycloheximide cs, Giardia FBPA inh, Shiga inhibitor, LmPK inh)

High-throughput results from PubChem BioAssay.
